The nature of test [1]: blockers of polyQ-driven CASP3 activation – cell-based (AID 1583). The settings on record: polyglutamine-induced caspase-3 activation, cell assay; stronger effect = higher value;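 tested at 10 µM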.
The nature of test [2]: yeast 75Q aggregation reduction – 75Q-TubU reporter (AID 1593). Particulars: Yeast 75Q polyglutamine aggregation reporter.
The nature of test [3]: restoration of touch response, mutant HTT neurons – whole organism, C. elegans mechanosensory neurons, N-terminal huntingtin (AID 1599). The settings on record: C. elegans polyQ-huntingtin mechanosensory neurons, stronger effect = higher value.
Test [4] in a line: blockers of cytochrome c efflux from mitochondria – biochemical, purified mitochondria (AID 1603).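 Further: mouse liver mitochondria challenged with calcium chloride; signal normalized to the plate average as 100%.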 Particulars: stronger effect = lower value.
Test [5] in a line: polyglutamine aggregate formation blockers (AID 1604). Particulars: polyglutamine-induced protein aggregation inhibition assay; stronger effect = higher value; tested at 2.5 µM.
Test [6] can be described thus: glutamate transport activators, MN-1 cells, MN-1 cell line (AID 1612).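 Further: tested at 1 µM final; 0% = mean of DMSO vehicle wells on each plate; positive means more glutamate uptake than control and negative means less.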 Particulars: MN-1 motor neuron cells, stronger effect = higher value.
A short description of test [7]: GFP-Q80 aggregate reduction, neuronal-like cells, cell-based, NGF-treated PC12, GFPQ80 (AID 1614).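 Further: lower means fewer inclusions and 0 means no inclusions at all.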 The settings on record: PC12 NGF-treated GFP-polyQ80 inclusion reduction.
Test [8] is described as follows: 75Q-TubH aggregate inhibition, S. cerevisiae, yeast (AID 1616). Particulars: S. cerevisiae 75Q-TubH polyglutamine aggregation suppression; stronger effect = higher value.
Test [9] has as its target Mitogen-activated protein kinase 7 (Homo sapiens) (UniProt Q13164). The experiment in a line: Gal4-ERK5 driven luciferase induction – cell-based, HTS, primary screen (AID 1508626;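 active means luciferase signal above three times the same-plate solvent-only control wells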;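 further: luciferase driven by Gal4-ERK5 fusion binding five Gal4 sites before minimal TATA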). The settings on record: HeLa Gal4-ERK5 transactivation, 18 h, at 5 µM, stronger effect = higher value.
Test [10] in a line: rescue of PC12 cells from polyQ htt toxicity – LDH release (AID 1610). The settings on record: PC12 mutant huntingtin toxicity, final LDH at 4 uM, stronger effect = lower value.
Test [11] can be described thus: glutamate excitotoxicity neuroprotectants – cell-based, TUNEL DNA degradation staining, MNGlu (AID 1594). The settings on record: motor neurons, glutamate-induced death, at 1 µM, stronger effect = higher value.

Experimental findings from PubChem BioAssay are described below.

Records with an inconclusive call do not appear. For part of these data: Results with a measured potency or affinity are listed apart. Active and inactive are the calls of the source. Unless noted, how the calls were made is not given here.

Mitogen-activated protein kinase 7 (Homo sapiens), sequence (Q13164 whole entry, looked up, the tested form may be a part): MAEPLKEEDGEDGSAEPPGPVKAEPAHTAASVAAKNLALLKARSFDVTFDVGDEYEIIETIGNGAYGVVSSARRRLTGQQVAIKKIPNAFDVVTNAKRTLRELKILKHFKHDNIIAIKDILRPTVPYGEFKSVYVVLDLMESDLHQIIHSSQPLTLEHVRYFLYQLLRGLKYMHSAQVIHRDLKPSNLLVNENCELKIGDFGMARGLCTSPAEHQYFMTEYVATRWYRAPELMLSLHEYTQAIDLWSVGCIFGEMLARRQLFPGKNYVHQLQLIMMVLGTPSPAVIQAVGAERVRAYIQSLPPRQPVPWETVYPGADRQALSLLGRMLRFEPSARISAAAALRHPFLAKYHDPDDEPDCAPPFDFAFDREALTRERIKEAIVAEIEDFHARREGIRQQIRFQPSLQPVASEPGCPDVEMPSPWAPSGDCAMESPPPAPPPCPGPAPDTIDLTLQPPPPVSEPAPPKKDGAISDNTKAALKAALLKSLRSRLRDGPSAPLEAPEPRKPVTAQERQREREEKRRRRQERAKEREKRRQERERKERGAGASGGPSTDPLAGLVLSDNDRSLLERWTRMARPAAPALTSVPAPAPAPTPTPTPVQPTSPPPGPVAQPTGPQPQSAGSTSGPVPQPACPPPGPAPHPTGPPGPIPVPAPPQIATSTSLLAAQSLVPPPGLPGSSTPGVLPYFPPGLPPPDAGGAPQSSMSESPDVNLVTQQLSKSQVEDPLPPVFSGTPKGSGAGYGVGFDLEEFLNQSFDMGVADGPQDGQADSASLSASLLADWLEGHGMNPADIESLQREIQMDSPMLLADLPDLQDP

As usually defined, the inhibition is the change of the read-out against control, counted positive when it falls. With `CC(N)Cc1ccccc1` (stereo unspecified), in test [1], the inhibition was 18%. The molecule also gave a score in test [2] of 0.93. In addition, the rescue above control in [3] is -1.93. Also, the cytochrome c release ratio in test [4] is 0.82. This molecule displayed an inhibition of aggregation in [5] of 10.2%. In addition, the glutamate uptake change in test [6] is 31.4%. This molecule also gave an inclusion score in test [7] of 2. Besides, the aggregation suppression score in test [8] came out at 0.923.

On to `CCOC(=O)C1C(OC(=O)c2ccccc2)CC2CCC1N2C` (stereo unspecified), for which the inhibition in [1] was 4.42%. The score in [2] was 1.01. The molecule further had a rescue above control in test [3] of -8. For the same molecule, the cytochrome c release ratio in [4] is 0.89. The molecule further registered an inhibition of aggregation in test [5] of 44.2%. In test [6], the glutamate uptake change was -24.3%. Further, in test [7], the inclusion score came to 2. In addition, the aggregation suppression score in [8] was determined as 1.45.

For the molecule `CC(C)[C@@H]1NC(=O)[C@H](C)OC(=O)[C@@H](C(C)C)NC(=O)[C@@H](C(C)C)OC(=O)[C@H](C(C)C)NC(=O)[C@H](C)OC(=O)[C@@H](C(C)C)NC(=O)[C@@H](C(C)C)OC(=O)[C@H](C(C)C)NC(=O)[C@H](C)OC(=O)[C@@H](C(C)C)NC(=O)[C@@H](C(C)C)OC1=O`, the luciferase signal in test [9] is 36 AU (inactive).

For the molecule `CN1C2CCC1C(C(=O)O)C(OC(=O)c1ccccc1)C2` (stereo unspecified), the inhibition in [1] was -11.5%. Besides, the score in [2] amounted to 0.85. Further, the rescue above control in [3] was -9.16. Besides, the cytochrome c release ratio in [4] was determined as 1.03. The inhibition of aggregation in [5] worked out at 41.5%. Further, the glutamate uptake change in [6] was -21%. This molecule came in with an inclusion score in test [7] of 2. Further, the aggregation suppression score in test [8] was 1.17.

On to `CCCCCc1cc(O)c2c(c1)OC(C)(C)C1CCC(C)=CC21` (stereo unspecified), for which, in [1], the inhibition is 5.35%. Moreover, the score in test [2] was -0.54. Also, the rescue above control in test [3] is -0.11. The cytochrome c release ratio in test [4] was determined as 2.94. In test [5], this molecule displayed an inhibition of aggregation of 34.7%. Moreover, the normalised LDH release in test [10] is 0.893. In addition, in test [6], the glutamate uptake change is -3.83%. In [8], this molecule displayed an aggregation suppression score of 0.291.

Regarding `O=C1CN=C(c2ccccc2)c2cc(Cl)ccc2N1`, in [1], the inhibition came to 6.42%. For the same molecule, in test [2], the score came out at 1.16. The protection in test [11] was 38% (active). The same molecule gave a rescue above control in [3] of 2.8. In addition, in [4], the cytochrome c release ratio worked out at 0.98. The inhibition of aggregation in test [5] turned out to be 2.04%. The glutamate uptake change in [6] was -20.9%. Further, the inclusion score in [7] worked out at 2. For the same molecule, in [8], the aggregation suppression score was found to be 1.12.

`CN1C(=O)C(O)N=C(c2ccccc2)c2cc(Cl)ccc21` (stereo unspecified): the inhibition in test [1] was -6.64%. This molecule yielded a score in test [2] of 1.21. The rescue above control in [3] was determined as 0.82. In test [4], the cytochrome c release ratio turned out to be 0.99. This molecule came in with an inhibition of aggregation in [5] of 8.84%. In addition, in [6], the glutamate uptake change is 4.66%. This molecule also registered an inclusion score in [7] of 2. This molecule also yielded an aggregation suppression score in test [8] of 1.05.

On to `CCCCCc1cc(O)c2c(c1)OC(C)(C)C1CC=C(C)CC21` (stereo unspecified), for which, in test [1], the inhibition is 13.2%. The molecule also displayed a score in [2] of -0.66. This molecule displayed a rescue above control in test [3] of -4.34. For the same molecule, the cytochrome c release ratio in test [4] came to 1.71. The molecule further yielded an inhibition of aggregation in [5] of 42.9%. In [10], this molecule came in with a normalised LDH release of 0.999. For the same molecule, the glutamate uptake change in [6] was -49.9%. Besides, in test [8], the aggregation suppression score worked out at 0.105.

For `CC1CC[C@@]2(NC1)OC1CC3C4CC=C5CC(O)CCC5(C)C4CCC3(C)C1[C@@H]2C` (stereo partly specified), in [1], the inhibition was 0.23%. Further, the score in test [2] was determined as 1.05. The molecule also registered a rescue above control in test [3] of -8.79. The cytochrome c release ratio in test [4] is 1.04. Besides, the inhibition of aggregation in test [5] amounted to 64.7%. In addition, in test [6], the glutamate uptake change is -2.74%. The molecule also came in with an inclusion score in test [7] of 2. In test [8], this molecule registered an aggregation suppression score of 0.556.
